An excerpt weighted towards active compounds, which were near 11% of everything screened.
IMPase cell inh: membrane-permeable compound that blocks inositol monophosphatase; AID 901; 120,000 tested, under 10 active; CHO-M1 cells, IP1 accumulation, HTRF TR-FRET ratio; inhibition (IP1 accumulation), % at 46.1 µM; active means well fitted curve in the direction sought with a large enough effect in the signal ratio, not every such curve was filed as active; inconclusive means small, poorly fitted or top-dose-only effect, or a change in a side signal; inactive means no such curve, though single readings can be large or run the other way; the % refers to the signal ratio;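 further: cells stimulated with carbachol in lithium chloride buffer; plate controls were DMSO basal wells for no effect and reference inhibitor wells for full effect; higher means more IMPase inhibition seen as more IP1 and lower FRET ratio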
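Carbachol-driven Gq signalling in CHO-M1 cells (2000/well) generates IP1. Compounds that block IMPase raise IP1 and so reduce the FRET signal from Eu-anti-IP1 and d2-IP1 after a 10 min room-temperature lysis.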
IMPase Li cell: IMPase inhibition in cells with lithium potentiation; 210,000 compounds, 0.35% hits; CHO-M1 cells, IP1 TR-FRET (IP-One), carbachol + lithium; Potency, µM (titrated, usually from 59.4 µM), for inactives: at the highest dose activity, negative = IMPase inhibition, usual class: inhibitors;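 further: IP1 builds up when IMPase is blocked and the TR-FRET signal falls; potency means the concentration at half of the fitted maximal effect; plate controls were basal vehicle for no effect and high inhibitor control for full effect; nearly all actives have a fitted effect of over 50% in size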
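Steps: plate 2000 CHO-M1 cells per well and culture 16–30 h; add compound and lithium; incubate 30 min, 37C; add d2-IP1 tracer and Eu cryptate anti-IP1 antibody in lysis buffer; read after 10 min at room temperature.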
HPGD block: blocks human HPGD enzyme activity. 150,000 compounds, 4.3% hits. Potency, µM, for the others: at the top dose activity change, negative = inhibition, most hits filed as inhibitors. P15428. purified HPGD, NADH fluorescence kinetic, PGE2 substrate. AID 894; active means well fitted inhibition curve with a large enough effect, not every such curve was filed as active; inconclusive means small, poorly fitted or top-dose-only effect, or another doubt; inactive means no such curve, though single readings can be large or run the other way; further: potency means the concentration at half of the fitted maximal effect
Target sequence (P15428 whole entry, looked up): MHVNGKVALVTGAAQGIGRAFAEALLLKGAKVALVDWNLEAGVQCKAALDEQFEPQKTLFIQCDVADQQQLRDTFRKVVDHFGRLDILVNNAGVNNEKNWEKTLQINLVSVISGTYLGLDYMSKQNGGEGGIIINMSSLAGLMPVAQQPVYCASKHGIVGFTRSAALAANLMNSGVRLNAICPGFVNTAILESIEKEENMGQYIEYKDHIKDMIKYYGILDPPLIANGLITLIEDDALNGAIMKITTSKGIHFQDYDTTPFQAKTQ
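20 nM HPGD preincubated 15 min at room temperature with compound in 50 mM Tris-HCl pH 8, 0.01% Tween 20. Started with 1 mM NAD+ and 30 uM prostaglandin E2; NADH fluorescence (360/450 nm) read 5 times over 30-s intervals, last minus first.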
ALDH1A1 block: inhibitors of human aldehyde dehydrogenase 1A1; AID 1030; Purified ALDH1A1, NADH fluorescence, propionaldehyde substrate; 220,000 compounds, 7.3% hits; Potency, µM (series often up to 75.3 µM), for inactives: at the top dose activity, negative = inhibition, usual class: inhibitors; active means well fitted inhibition curve with a large enough effect, not every such curve was filed as active; inconclusive means small, poorly fitted or top-dose-only effect, or another doubt; inactive means no such curve, though single readings can be large or run the other way;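 further: potency means the concentration at half of the fitted maximal effect; plate controls were no enzyme wells and a reference inhibitor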
Target sequence (P00352 whole entry, looked up): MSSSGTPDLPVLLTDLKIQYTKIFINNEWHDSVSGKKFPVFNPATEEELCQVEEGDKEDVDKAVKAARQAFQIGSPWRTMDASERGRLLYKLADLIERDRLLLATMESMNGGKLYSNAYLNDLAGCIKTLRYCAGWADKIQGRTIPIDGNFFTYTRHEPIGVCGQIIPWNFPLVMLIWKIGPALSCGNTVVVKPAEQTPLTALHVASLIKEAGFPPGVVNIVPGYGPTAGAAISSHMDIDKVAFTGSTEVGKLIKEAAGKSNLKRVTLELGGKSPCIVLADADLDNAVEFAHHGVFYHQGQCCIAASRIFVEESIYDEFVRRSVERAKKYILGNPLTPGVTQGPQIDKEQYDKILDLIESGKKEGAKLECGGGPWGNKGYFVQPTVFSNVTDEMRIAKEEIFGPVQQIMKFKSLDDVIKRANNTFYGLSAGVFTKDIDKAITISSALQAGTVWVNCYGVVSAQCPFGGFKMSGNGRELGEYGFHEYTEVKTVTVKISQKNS
PNC assembly inh: perinucleolar compartment assembly inhibition; 140,000 compounds, 3.1% hits; AID 2417; activity change (PNC), negative = inhibition, % at 10 µM; PC3M PTB-GFP, PNC prevalence imaging, 16 h; stronger effect = lower value;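 active means readout at or below -70, meaning at least 70% loss of cells showing the perinucleolar compartment, a nuclear body marking cancer cells; inconclusive means readout between -30 and a set limit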;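 further: plate controls were DMSO wells for no effect and camptothecin positive control wells for full effect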
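Compounds are pinned in duplicate onto adhered PC3M cells stably expressing GFP-tagged PTB and incubated 16 h at 37 C. Cells are then fixed, nuclei stained with Hoechst, and PNC-positive cells counted.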
12-hLO inh: blocks human 12-lipoxygenase activity. P18054. purified 12-hLO, xylenol orange hydroperoxide absorbance. Potency, µM (highest dose often 57.1 µM), for the others: top-dose activity change, negative = inhibition, actives largely listed as inhibitors. 150,000 compounds, 0.12% hits; further: potency means the concentration at half of the fitted maximal effect; nearly all actives have a fitted effect of over 55% in size
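Hydroperoxide output read as Fe(III)-xylenol orange absorbance, 573-to-405 nm ratio, after 30 min reaction with 40 uM arachidonic acid. Enzyme: 150 nM purified human 12hLO, 15 min compound preincubation; 25 mM Hepes pH 7.0, room temperature.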
* hit, by the source's call; ? = inconclusive; · = not tested or not shown; [ ] = another dose, or the depositor's remark. Unless noted, the call rests on the fitted dose curve; in most records, active means well fitted curve in the direction sought with a large enough effect; inconclusive means small, poorly fitted or top-dose-only effect, or another doubt; inactive means no such curve, though single readings can be large; an effect the other way counts as inactive or inconclusive. Unless noted, on the % scale 0 is the no-effect control and ±100 the full control effect.

SMILES	IMPase cell inh	IMPase Li cell	HPGD block	ALDH1A1 block	PNC assembly inh	12-hLO inh
CCN(CC)CCCNC(=O)C1c2ccccc2C(=O)N(CCOC)C1c1ccc(F)cc1 (centres undefined)	·	6.9%	·	7.6%	·	·
Cc1ccc(CC(=O)NC(C)CCc2ccccc2)cc1 (centres undefined)	4.5	-7.6%[38.3 µM]	-26.6%	-4.5%	?	-4.3%
CCOc1cc(C2C3=C(CCCC3=O)NC3=C2C(=O)CCC3)cc(Cl)c1O	17.0	13.7%[38.3 µM]	-13.7%	-2.0%	14.3	-6.9%
c1nc(NCC2(N3CCOCC3)CCCCC2)c2ccsc2n1	9.5	13.5%	-18.4%	4.1%	-100.0*	3.4%
CCC(C)C(=O)Nc1nc(C)c(-c2csc(Nc3ccc(Cl)cc3)n2)s1 (centres undefined)	0.7	6.2%[38.3 µM]	?	22.4µM*	35.1	-8.8%
COc1cccc(CN(C)C(=O)c2csc3c2CCCC3)c1OC	·	6.8%	·	-6.1%	·	·
Cc1ccc(C)c(N2CCN(C(=O)C3CCCN(S(=O)(=O)c4cccc5nonc45)C3)CC2)c1 (centres undefined)	3.2	·	·	·	·	·
CCN1C(=O)c2cccc3c(S(=O)(=O)Nc4c(C)n(C)n(-c5ccccc5)c4=O)ccc1c23	-4.7	19.9%[38.3 µM]	-9.7%	14.1µM*	?	0.5%
CCC1C(=O)C[C@H]2CCN3C(=O)CCCC1C23 (some centres undefined)	·	7.8%	-6.2%	-1.9%[120 µM]	·	-0.3%[0.00818 µM]
C=C(C)Cn1c(SCC(=O)Nc2cc(C)ccc2C)nc2sc3c(c2c1=O)CCCC3	-23.7	·	·	·	·	·
Cc1ccccc1C(=O)NNC1CC(=O)N(c2ccc3c(c2)OCCO3)C1=O (centres undefined)	·	-7.3%	-5.6%	-5.3%	-10.3	-2.5%
Cc1nc2ccccc2n1CCCOc1ccccc1	-0.5	9.9%	-4.1%	-6.6%	-104.6*	-3.8%
Cc1c(N2C(=O)c3ccc4c5c(ccc(c35)C2=O)CC4)c(=O)n(-c2ccccc2)n1C	-20.7	?	?	?	-92.4*	-4.0%
COCCOC(=O)c1c(C)oc2ccc(OCc3ccccc3)cc12	·	-2.7%	-6.6%	4.3%	-113.8*	1.7%
C=CCN=C(C)C1=C(O)CCC1=O	2.8	19.2%[38.3 µM]	-4.9%	8.7%	54.7	-1.5%
COC(=O)C/C=C\[C@@H](C)[C@@H](/C=N\OC[C@@H](O)[C@H]1O[C@H]2OC(C)(C)O[C@H]2[C@@H]1O)NS(=O)(=O)c1ccc(C)cc1	·	·	·	-3.0%[13.5 µM]	·	·
CCn1c(SCC(=O)N/N=C/C=C/c2ccco2)nc2ccccc21	·	3.6%	-14.4%	12.6µM*	61.0	-1.5%
Nc1cc(=O)[nH]c(SCC(=O)N2CCCCC2)n1	·	-2.4%	·	-10.4%	·	·
Cc1ccc(-c2csc3ncnc(Sc4nnc(CN5CCCCCC5=O)o4)c23)cc1	10.9	15.4%[38.3 µM]	-27.3%	7.94µM*	?	-13.6%
S=C1NC2=C(C(c3ccc(Br)cc3)N1)N1CCC2CC1 (centres undefined)	2.9	-5.9%[38.3 µM]	3.0%	2.3%	-28.0	-8.1%
COCCc1ccc(OCC(O)CNC(C)C)cc1 (centres undefined)	·	-1.1%	-10.7%	1.8%	-90.6*	1.8%
Cc1nc(C2CC(=O)OC23CCCCC3)cs1 (centres undefined)	2.9	4.0%[38.3 µM]	-7.8%	-8.7%	-14.7	-1.4%
Cc1ccc(-c2cc(C(=O)Nc3cc(C)ccc3C)[nH]n2)c(O)c1	-0.1	1.2%	-12.7%	-0.7%	-84.3*	6.4%
CCCOc1ccc(NCC(=O)Nc2ccc(C)cc2C)cc1	?	3.0%	-1.6%	2.24µM*	-29.3	-2.4%
C=CCN=C(CC)C1=C(O)CCCC1=O	2.1	·	·	0.2%	-108.6*	-7.4%
SMILES	IMPase cell inh	IMPase Li cell	HPGD block	ALDH1A1 block	PNC assembly inh	12-hLO inh
Cn1c(=O)c2[nH]c(-c3ccccc3)c(O)c2n(C)c1=O	?	20.1%	?	11.2µM*	1.6	-3.2%
Cn1c(O)c(N=NC(=O)c2ccccc2O)c2ccccc21	·	27.0%	·	1.1%	·	·
Cc1ccc(-c2nc3ccccc3s2)cc1NC(=O)c1ccc2c(c1)OCO2	-12.5	11.2µM*	?	?	6.2	-3.9%
COc1ccc(NC(=O)CSc2nc3ccccc3nc2N2CCC(C)CC2)cc1	15.9	·	·	·	·	·
CCn1c(CC(=O)Nc2cccc(OC)c2)nnc1SCC(=O)N1CCN(c2ccccc2)CC1	-11.0	13.3%[38.3 µM]	0.7%	5.3%	-85.4*	-4.1%
O=C(N=Nc1c(O)n(Cc2ccccc2)c2ccccc12)c1ccc(O)cc1	·	13.5%	-5.5%	12.6µM*	29.1	-2.7%
CC[C@@H](c1ccccc1)n1c(=O)n2n(c1=O)[C@H]1[C@H](O)[C@H]3O[C@@H]3/C(=N/OCc3ccccc3)[C@@H]1CC2	·	·	·	1.0%[13.5 µM]	·	·
CCN(CC)S(=O)(=O)c1ccc(O)c(NC(=O)c2ccc(N3CCOCC3)c([N+](=O)[O-])c2)c1	·	-2.1%	31.6µM*	0.708µM*	28.4	0.0%
CCOc1ccc(-n2c(CCC(=O)O)ccc2-c2ccc(Br)cc2)cc1	2.1	·	·	·	·	·
OCCNc1nc(N2CCCC2)nc(N2CCCC2)n1	?	11.5%	-8.7%	3.0%	0.7	-1.6%
CC1=C(C(=O)O)N2C(=O)C(NC(=O)C(N)c3ccc(O)cc3)C2SC1 (centres undefined)	·	-6.3%	-17.3%	-6.8%	·	-5.2%
CCCC(C)CO (centres undefined)	·	-7.1%	2.1%	-0.7%	·	-0.2%
CC(C)C(c1nnnn1Cc1ccccc1)N1CCc2ccccc2C1 (centres undefined)	8.8	27.5%[38.3 µM]	-16.4%	10µM*	-12.8	-2.0%
CCCC/C(=N\NC(=O)c1ccc(Br)o1)c1ccccc1	·	11.4%	-3.3%	-2.8%	-113.8*	1.3%
COc1ccccc1N(C(=O)CN1C(=O)c2ccccc2S1(=O)=O)C(C(=O)NCC1CCCO1)c1ccc(F)cc1 (centres undefined)	·	2.7%	-8.1%	?	-5.9	-4.3%
Cc1cccc(CCNC(=O)C2CCC(CNS(=O)(=O)c3cccs3)CC2)c1 (centres undefined)	·	-3.9%	·	1.78µM*	·	·
COC(=O)c1nc2n(n1)C(c1cccc(Cl)c1)C1=C(CCCC1=O)N2 (centres undefined)	9.2	2.4%[38.3 µM]	15.8µM*	17.8%	9.4	-1.8%
COC(=O)c1ccccc1NC(=O)CN(c1ccccc1OC)S(C)(=O)=O	-4.0	·	·	·	·	·
Nc1nc2[nH]c(=O)[nH]c2c(=O)[nH]1	·	-7.3%	-3.8%	11.0%	·	-1.0%
C=CCSC1=C(C#N)C(c2ccccc2Cl)CC(=O)N1 (centres undefined)	-4.2	23.5%[38.3 µM]	-14.5%	25.1µM*	18.0	-5.3%
COc1cccc2cc(C(=O)c3ccc([N+](=O)[O-])cc3)oc12	·	-0.9%	·	1.7%	·	·
O=C(c1cccc(F)c1F)N1CCCC1	2.2	11.0%	28.2µM*	-2.5%	104.3	4.2%

High-throughput results as filed in PubChem BioAssay.
